What was measured:
Details in all cases: inducer concentration 5 mM; 6 h; Cupriavidus necator H16; minimal medium + 0.4% gluconate
[1] = test system: AcoR/P_H16_RS19445 acetoin biosensor (pEH052); experiment: relative induction of RFP reporter vs primary effector (background-corrected); higher = stronger activation of the biosensor
Procedure: (§1)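 C. necator H16 strains, each carrying one of 21 transcription factor/inducible promoter–mRFP biosensor plasmids, were grown in minimal medium in 96-well plates (robotic platform). Each was exposed to 46 structurally or metabolically related compounds at 5 mM at 30 °C. OD-normalised RFP fluorescence was read 6 h later and expressed as relative induction (%) = 100 × (FL compound − FL uninduced)/(FL primary inducer − FL uninduced); mean of n=4.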

[2] = test system: AraC/P_araBAD L-arabinose biosensor (pEH176); experiment: as above
Procedure: as §1

[3] = test system: BenM/P_H16_RS09790 benzoate biosensor (pEH148); experiment: as above
Procedure: as §1

[4] = test system: FdsR/P_H16_RS03165 formate biosensor (pEH134); experiment: as above
Procedure: as §1

[5] = test system: GabR/P_H16_RS23655 GABA biosensor (pEH256); experiment: as above
Procedure: as §1

[6] = test system: HpdR/P_H16_RS18295 3-hydroxypropanoate biosensor (pEH010); experiment: as above
Procedure: as §1

[7] = test system: KynR/P_H16_RS14030 L-kynurenine biosensor (pEH136); experiment: as above
Procedure: as §1

[8] = test system: NahR/P_H16_RS08125 salicylate biosensor (pEH042); experiment: as above
Procedure: as §1

[9] = test system: OapR/P_H16_RS01330 beta-alanine biosensor (pEH147); experiment: as above
Procedure: as §1

[10] = test system: PcaQ/P_H16_RS30145 3,4-dihydroxybenzoate biosensor (pEH161); experiment: as above
Procedure: as §1

[11] = test system: PhgR/P_H16_RS05530 phenylglyoxylate biosensor (pEH155); experiment: as above
Procedure: as §1

[12] = test system: PhhR/P_H16_RS18365 L-phenylalanine biosensor (pEH137); experiment: as above
Procedure: as §1

[13] = test system: SauR/P_H16_RS13695 sulfonatoacetate biosensor (pEH157); experiment: as above
Procedure: as §1

[14] = test system: TtdR/P_H16_RS10665 tartrate biosensor (pEH083); experiment: as above
Procedure: as §1

[15] = test system: XdhR/P_H16_RS05055 xanthine biosensor (pEH154); experiment: as above
Procedure: as §1

[16] = test system: heterologous inducible system pEH002 (rhamnose/acrylate/cumate/itaconate set); experiment: as above
Procedure: as §1

[17] = test system: heterologous inducible system pEH020 (rhamnose/acrylate/cumate/itaconate set); experiment: as above
Procedure: as §1

[18] = test system: heterologous inducible system pEH040 (rhamnose/acrylate/cumate/itaconate set); experiment: as above
Procedure: as §1

[19] = test system: heterologous inducible system pEH086 (rhamnose/acrylate/cumate/itaconate set); experiment: as above
Procedure: as §1

[20] = test system: BadR/P_H16_RS27200 cyclohexanecarboxylate biosensor (pEH159); experiment: as above
Procedure: as §1

[21] = test system: AcoR/P_H16_RS19445 acetoin biosensor (pEH052); experiment: relative induction of RFP reporter vs primary effector; higher = stronger activation
Procedure: (§2)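 Orthogonality screen of 21 primary inducers against 21 transcription factor/inducible promoter–mRFP biosensors in C. necator H16 in minimal medium, robotic 96-well format, 5 mM inducer, 30 °C. OD-normalised RFP fluorescence was read 6 h later and expressed as relative induction (%) = 100 × (FL compound − FL uninduced)/(FL primary inducer − FL uninduced); mean of n=4. Cognate pairs (100% by definition) omitted.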

[22] = test system: AraC/P_araBAD L-arabinose biosensor (pEH176); experiment: as above
Procedure: as §2

[23] = test system: BadR/P_H16_RS27200 cyclohexanecarboxylate biosensor (pEH159); experiment: as above
Procedure: as §2

[24] = test system: BenM/P_H16_RS09790 benzoate biosensor (pEH148); experiment: as above
Procedure: as §2

[25] = test system: GabR/P_H16_RS23655 GABA biosensor (pEH256); experiment: as above
Procedure: as §2

[26] = test system: HpdA/P_H16_RS24175 L-tyrosine biosensor (pEH158); experiment: as above
Procedure: as §2

[27] = test system: NahR/P_H16_RS08125 salicylate biosensor (pEH042); experiment: as above
Procedure: as §2

[28] = test system: OapR/P_H16_RS01330 beta-alanine biosensor (pEH147); experiment: as above
Procedure: as §2

[29] = test system: PcaQ/P_H16_RS30145 3,4-dihydroxybenzoate biosensor (pEH161); experiment: as above
Procedure: as §2

[30] = test system: PhgR/P_H16_RS05530 phenylglyoxylate biosensor (pEH155); experiment: as above
Procedure: as §2

[31] = test system: SauR/P_H16_RS13695 sulfonatoacetate biosensor (pEH157); experiment: as above
Procedure: as §2

[32] = test system: TtdR/P_H16_RS10665 tartrate biosensor (pEH083); experiment: as above
Procedure: as §2

[33] = test system: XdhR/P_H16_RS05055 xanthine biosensor (pEH154); experiment: as above
Procedure: as §2

[34] = test system: heterologous L-rhamnose-inducible system; experiment: as above
Procedure: as §2

[35] = test system: heterologous acrylate-inducible system; experiment: as above
Procedure: as §2

[36] = test system: heterologous cumate-inducible system; experiment: as above
Procedure: as §2

[37] = test system: heterologous itaconate-inducible system; experiment: as above
Procedure: as §2

[38] = test system: FdsR/P_H16_RS03165 formate biosensor (pEH134); experiment: as above
Procedure: as §2
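Throughout, for relative induction of RFP reporter vs primary effector (background-corrected): RFP excited at 585 nm with emission read at 620 nm, culture medium blanks subtracted from fluorescence and absorbance prior to normalisation.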

O=C(O)[C@@H](O)[C@@H](O)[C@H](O)[C@@H](O)C(=O)O [glucarate]
relative induction of RFP reporter [1]: 16.6% | relative induction of RFP reporter [2]: -0.00794% | relative induction of RFP reporter [3]: 0.00581% | relative induction of RFP reporter [4]: -1.03% | relative induction of RFP reporter [5]: 0.559% | relative induction of RFP reporter [6]: 0.059% | relative induction of RFP reporter [7]: 0.0265% | relative induction of RFP reporter [8]: 0.0258% | relative induction of RFP reporter [9]: 0.058% | relative induction of RFP reporter [10]: 0.00441% | relative induction of RFP reporter [11]: -0.232% | relative induction of RFP reporter [12]: -0.08% | relative induction of RFP reporter [13]: -0.0162% | relative induction of RFP reporter [14]: -0.0655% | relative induction of RFP reporter [15]: 0.202% | relative induction of RFP reporter [16]: 0.0271% | relative induction of RFP reporter [17]: 0.067% | relative induction of RFP reporter [18]: 0.131% | relative induction of RFP reporter [19]: 0.127%

CCCC(=O)O [butyric acid]
relative induction of RFP reporter [1]: -2.08% | relative induction of RFP reporter [2]: -0.0107% | relative induction of RFP reporter [20]: 0.491% | relative induction of RFP reporter [3]: -0.0464% | relative induction of RFP reporter [4]: -1.59% | relative induction of RFP reporter [5]: -2.45% | relative induction of RFP reporter [6]: -0.186% | relative induction of RFP reporter [7]: -0.35% | relative induction of RFP reporter [8]: -0.000826% | relative induction of RFP reporter [9]: -0.94% | relative induction of RFP reporter [10]: 0.636% | relative induction of RFP reporter [11]: -0.41% | relative induction of RFP reporter [12]: -0.461% | relative induction of RFP reporter [13]: 0.0337% | relative induction of RFP reporter [14]: -0.384% | relative induction of RFP reporter [15]: -0.758% | relative induction of RFP reporter [16]: -0.00916% | relative induction of RFP reporter [17]: -1.33% | relative induction of RFP reporter [18]: -0.981% | relative induction of RFP reporter [19]: -0.0776%

O=CO [formate]
relative induction of RFP reporter [21]: -0.63% | relative induction of RFP reporter [22]: -0.0317% | relative induction of RFP reporter [23]: -0.738% | relative induction of RFP reporter [24]: 0.0137% | relative induction of RFP reporter [25]: -0.53% | relative induction of RFP reporter [26]: -0.107% | relative induction of RFP reporter [27]: 0.0105% | relative induction of RFP reporter [28]: 0.208% | relative induction of RFP reporter [29]: -0.0432% | relative induction of RFP reporter [30]: -0.511% | relative induction of RFP reporter [31]: 0.0555% | relative induction of RFP reporter [32]: 0.287% | relative induction of RFP reporter [33]: -0.347% | relative induction of RFP reporter [34]: 0.0165% | relative induction of RFP reporter [35]: -0.251% | relative induction of RFP reporter [36]: -0.422% | relative induction of RFP reporter [37]: 0.516%

C=C(CC(=O)O)C(=O)O [itaconate]
relative induction of RFP reporter [21]: 7.98% | relative induction of RFP reporter [22]: -0.0132% | relative induction of RFP reporter [23]: -0.216% | relative induction of RFP reporter [24]: -0.0396% | relative induction of RFP reporter [38]: -5.89% | relative induction of RFP reporter [25]: -1.61% | relative induction of RFP reporter [26]: -0.159% | relative induction of RFP reporter [27]: 0.0104% | relative induction of RFP reporter [28]: -0.257% | relative induction of RFP reporter [29]: -0.0579% | relative induction of RFP reporter [30]: -0.453% | relative induction of RFP reporter [31]: 0.0423% | relative induction of RFP reporter [32]: -0.0311% | relative induction of RFP reporter [33]: -0.326% | relative induction of RFP reporter [34]: 0.00546% | relative induction of RFP reporter [35]: -0.778% | relative induction of RFP reporter [36]: -0.202%

Reference: the supplement of paper PMC7057948, “A genome-wide approach for identification and characterisation of metabolite-inducible systems” (Nature Communications, 2020)
